What all share (type): functional
In test [1] the target is Solute carrier family 2, facilitated glucose transporter member 1 (Homo sapiens) (UniProt P11166). The test is described as follows: ST_JUDE_LEISH: Cytotoxicity at 2uM final concentration against transgenic Leishmania Mexicana promastigotes LmGLUT1 that are glucose transport deficient and complemented with the human glucose transporter GLUT1. Activity is measured by DNA content using SYBR green in vitro.

For test [2], the target named is Hexose transporter 1 (Plasmodium falciparum) (UniProt O97467). Put plainly: ST_JUDE_LEISH: Cytotoxicity at 2uM final concentration against transgenic Leishmania Mexicana promastigotes LmPfHT that are glucose transport deficient and complemented with the Plasmodium falciparum hexose transporter. Activity is measured by DNA content using SYBR green in vitro.
Test [3] has as its target Glucose transporter (Leishmania mexicana) (UniProt O61059). The test is described as follows: ST_JUDE_LEISH: Cytotoxicity at 2uM final concentration against transgenic Leishmania Mexicana promastigotes LmGT2 that are glucose transport deficient and complemented with the L. Mexicana glucose transporter 2. Activity is measured by DNA content using SYBR green in vitro.

This note sets out measurements from ChEMBL document CHEMBL3433997, “St. Jude Leishmania screening dataset” (2016).

The structures appear in SMILES notation.

Chain of Solute carrier family 2, facilitated glucose transporter member 1 (Homo sapiens) (P11166 whole entry): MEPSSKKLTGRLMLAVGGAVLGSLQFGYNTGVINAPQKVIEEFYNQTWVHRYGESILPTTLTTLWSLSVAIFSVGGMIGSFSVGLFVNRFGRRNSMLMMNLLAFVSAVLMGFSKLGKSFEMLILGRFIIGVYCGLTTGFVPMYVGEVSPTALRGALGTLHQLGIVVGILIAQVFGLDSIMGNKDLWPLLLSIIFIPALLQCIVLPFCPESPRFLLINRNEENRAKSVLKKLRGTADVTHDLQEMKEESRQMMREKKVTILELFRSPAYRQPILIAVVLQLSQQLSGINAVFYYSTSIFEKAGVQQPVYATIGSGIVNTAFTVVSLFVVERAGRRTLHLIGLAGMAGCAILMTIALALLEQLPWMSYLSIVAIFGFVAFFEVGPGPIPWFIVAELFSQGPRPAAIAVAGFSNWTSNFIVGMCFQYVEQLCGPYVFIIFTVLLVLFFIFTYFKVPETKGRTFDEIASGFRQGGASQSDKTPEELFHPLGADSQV

What is called inhibition is the drop in the measured response relative to a control, in per cent. Take `O=C(NCCc1ccccc1)N(Cc1cccc(-c2ccc(CNC3CCCC3)cc2)c1)C1CCN(Cc2ccccc2)CC1`: the inhibition in test [1] was found to be 13.9%; in test [2], 13.2%; in test [3], 11.2%.
For `C=C(NC(=O)C1CCCCC1)C(=O)OC`, in that order: -0.71%, 2.29% and 0.41%.
As for `CC(=O)Nc1nc(C(=O)Nc2cccc(-c3ccc4c(cnn4CC4CC4)c3)c2)cs1`, the figures for the inhibition in test [1], in test [2] and in test [3] were 1.74%, 1.84% and 2.13%, respectively.
As to `COc1ccc(NC(=O)C2c3ccccc3C(=O)N(CC(C)C)C2c2cccs2)cc1OC` (stereo unspecified), the inhibition in test [1] was -0.36%; in test [2] it was 0.34%; in test [3], 0.28%.
For `Cc1cccc2nc(-c3cccc(-c4cccc(NC(=O)NCc5cccc(F)c5)c4)c3)[nH]c12`, in that order: 4.66%, 6.34% and 5.41%.
For `CCc1ccccc1N1CCN(CCCC(=O)c2ccc(NC(=O)c3cc(Cl)cc(Cl)c3)cc2)CC1`, in that order: 3.17%, 4.43% and 3.44%.
In the case of `CCN(CC)CCN(Cc1ccc(-c2ccc(C(F)(F)F)cc2)cc1)C(=O)Cn1c(CCc2ccc(F)c(F)c2)cc(=O)c2ccccc21`, the inhibition in test [1] is 7.8%; in test [2] it was 7.35%; in test [3] it was 8.28%.
For `CCCCCN1CCCC(CNS(=O)(=O)c2ccc(C(=O)Nc3ccc(C(F)(F)F)cc3)cc2)C1` (stereo unspecified) the same measures were -1.01%, -0.37% and -0.42%.
For `COc1ccc(CC(Cc2ccc(OC)cc2)NCC(O)c2cccc(Cl)c2)cc1` (stereo unspecified) the same measures were 2.03%, 0.72% and 1.6%.
For `CC=CC(=O)N1CCN(c2nccc(-c3ccc(C(C)(C)C)cc3)n2)CC1`, in that order: 8.6%, 9.97% and 7.85%.
Regarding `COc1ccc(Cn2c(=O)[nH]c3cc(C(=O)NC4CCN(Cc5ccccc5)CC4)ccc3c2=O)cc1`, the inhibition in test [1] was 2.2%; in test [2], 0.63%; in test [3], 2.59%.
As for `COc1ccc2nccc(N(C)CC3(O)CCC(NCc4ccc5c(n4)NC(=O)CS5)CC3)c2n1` (stereo unspecified), the figures for the inhibition in test [1], in test [2] and in test [3] were 3.69%, 3.78% and 1.23%, respectively.
For `CC1CCCC(C)N1C[C@@H](O)CNS(=O)(=O)c1cccc(C(F)(F)F)c1` (stereo partly specified), in that order: 0.21%, 0.37% and -0.01%.
For `Cc1c(C)n(C2CCCC2)c2ncnc(OC3CCN(CC(=O)NC4CC4)CC3)c12`, in that order: 9.5%, 6.34% and 7.75%.
In the case of `O=C(NCC1CCN(CCN2CCC(c3cn(CCO)c4ccccc34)CC2)CC1)c1ccc(-c2ccc(C(F)(F)F)cc2)cc1`, the inhibition in test [1] was determined as 4.27%; in test [2], 5.41%; in test [3], 3.71%.
For `CC(CON1C(N)=NC(N)=NC1(C)C)Cc1ccc(Cl)cc1Cl` (stereo unspecified) the same measures were -0.6%, -1.29% and -0.29%.
For `Cc1cccc(-c2nc3cc(NC(=O)c4ccc([N+](=O)[O-])o4)ccc3o2)c1` the same measures were 6.53%, 7.69% and 2.04%.
For `O=C(NCCN1CCCC1)c1ccc(-c2ccc(-c3nc4cc(C(F)(F)F)ccc4[nH]3)s2)cc1`, in that order: 3.7%, 2.28% and 3.38%.
Turning to `c1cncc(-c2cc(N3CCc4ccccc4C3)nc(-c3ccncc3)n2)c1`, the values for the inhibition in test [1], in test [2] and in test [3] were 8.78%, 7.89% and 4.28%, respectively.
Consider `COc1ccc2c(=NN=Cc3c(OC)ccc4ccccc34)cc(C)[nH]c2c1`, for which the inhibition in test [1] came out at 2.05%; in test [2], 2.99%; in test [3] it was 4.08%.
For `Cc1cc(N/N=C/c2ccc([N+](=O)[O-])cc2)c2ccc(F)cc2n1`, in that order: 2.33%, 3.03% and -1.86%.
For `Clc1ccc(-c2[nH]c3ccccc3c2CN2CCC(N3CCCCC3)CC2)cc1`, the inhibition in test [1] is 15.2%; in test [2], 14.7%; in test [3], 15.2%.
As for `Cc1cc(N[C@@H](Cc2ccccc2)C(=O)NCCOc2ccccc2)nc(NCCc2ccccn2)n1`, the inhibition in test [1] stood at 6.81%; in test [2], 6.41%; in test [3] it was 3.94%.
As for `Cc1cccc2nc(-c3ccc(-c4ccc(CN5CCN(CCN6CCOCC6)CC5)cc4)s3)[nH]c12`, the inhibition turned out to be 2.9% in test [1], 3.89% in test [2] and 1.02% in test [3].
For `Cc1cc(NCCC(=O)NCCOc2ccccc2)nc(Nc2ccccc2)n1` the same measures were 5.24%, 4.64% and 0.05%.
For `CCc1cc(Cc2cnc(N)nc2N)cc(CC)c1OC` the same measures were 2.48%, 0.46% and -1.28%.
For `COc1ccc(-c2ccc(NC(=O)c3ccc(F)cc3)cc2)cc1CN1CCCN(C)CC1` the same measures were 6.26%, 3.81% and 2.87%.
As to `FC(F)(F)c1ccc2[nH]c(-c3ccc(-c4cccc(CN5CCN(c6ccncc6)CC5)c4)cc3)nc2c1`, the results for the inhibition in test [1], in test [2] and in test [3] were 64.9%, 53.5% and 9.81%, respectively.
For `O=S(=O)(NCCCN1CCOCC1)c1ccc2nccc(Nc3ccc(Oc4ccccc4)cc3)c2c1` the same measures were -1.16%, -0.87% and -0.94%.
`CN1CCC(OC(=O)c2cc3cc(-c4ccccc4)ccc3n2S(=O)(=O)c2ccccc2)CC1`: the figures for the inhibition in test [1], in test [2] and in test [3] were 1.64%, 0.71% and 3.61%, respectively.
For `CCCCc1ccc(-c2nc(NC(=O)Nc3[nH]c(-c4ccccc4)nc3C(=O)OCC)c(C(=O)OCC)[nH]2)cc1` the same measures were 3.65%, 0.82% and -0.95%.
For `COc1cc(-c2cc3cc(Cl)c(Cl)cc3[nH]2)ccc1C(=O)NCCC1CCCN1C` (stereo unspecified), in that order: -0.78%, -0.94% and -1.26%.
